Experimental data as given in PubChem BioAssay (NCATS).
Inconclusive results are not listed. Values without a mark were called inactive. Calls come from the whole dose curve; as a rule, active = well fitted inhibition curve with a large enough effect; inconclusive = small, poorly fitted or top-dose-only effect; inactive = flat fitted curve, though single readings scatter.

Molecular target: Aldehyde dehydrogenase, mitochondrial (Homo sapiens) (UniProt P05091)
Experiment: qHTS for Inhibitors of the Aldehyde Dehydrogenase Family (ALDH2) Primary screen (AID 2061308);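 note: plate controls were vehicle for no effect and reference inhibitor for full effect; nearly all actives have a fitted effect of over 55% in size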
Settings: ALDH2 enzyme inhibition qHTS, 1536-well; series mostly up to 56 µM; activity change, negative = inhibition: at the top concentration

SMILES | activity change, negative = inhibition
O=C(Nc1ncc(Cc2ccc(C(F)(F)F)cc2)s1)c1cnc(-c2ccccc2)o1 | 4.01%
C=C(CO)C(=O)O[C@H]1CC(=C)[C@@H]2C[C@H](O)C(=C)[C@@H]2[C@H]2OC(=O)C(=C)[C@@H]21 | 3.51%
C[C@H]1C/C=C/[C@H]2[C@@H]3O[C@]3(C)[C@@H](C)[C@H]3[C@H](Cc4ccccc4)NC(=O)[C@]32OC(=O)O/C=C/[C@@](C)(O)C1=O | 4.01% [at 28 µM]
CC(CCc1ccc(O)cc1)O[C@@H]1O[C@H](CO[C@H]2OC[C@](O)(CO)[C@H]2O)[C@@H](O)[C@H](O)[C@H]1O (some centres not stated) | -0.192% [at 28 µM]
C[C@]12CC[C@H](O)C[C@H]1CC[C@@H]1[C@@H]2[C@H](O)C(=O)[C@]2(C)[C@@H](c3ccc(=O)oc3)CC[C@]12O | -0.905%
N#Cc1ccc(NC(=O)Nc2nnc(-c3ccncc3)s2)cc1Br | -5.53%
S=P(c1ccccc1)(c1ccccc1)c1cnc2ccccn12 | -18%
C[C@@H]1CCC/C=C/[C@H]2C[C@@H](O)C[C@@H]2[C@@H](O)/C=C/C(=O)O1 | -0.396%
C/C=C(\C)C(=O)O[C@H]1CC2C(=C1C)[C@H]1OC(=O)[C@](C)(O)[C@]1(O)[C@H](OC(=O)CCC)C[C@@]2(C)OC(C)=O (some centres not stated) | -2.46% [at 28 µM]
CCOc1ccc(CCNC(=O)c2cc3ccccc3n2Cc2cccc(C)n2)cc1OCC | 2.06%
CC(C)C(=O)O[C@H]1[C@@H]2[C@H](C)C(=O)O[C@@H]2C[C@@H](C)[C@@H]2C=CC(=O)[C@]21C | 1.88%
CCOc1ccc(CCNC(=O)c2ccc(Oc3ccccc3)cc2)cc1OCC | 6.98%
